The nature of assay [1]: qHTS drug screen for cell cycle checkpoint inhibitors in PARPi-resistant BRCA-mutant ovarian cancer cell lines. (AID 1963452; calls by dose curve). As to conditions: PEO1/OlaR viability, CellTiter-Glo luminescence, 96 h, stronger effect = lower value. An outline of the steps: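 PEO1, PEO4 and PEO1/OlaR ovarian cancer cells, 600 per well, exposed 96 h at 37C to a dilution series. Viability read by CellTiter-Glo luminescence, normalized to DMSO and empty wells; activity summarized as Z-AUC.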

Assay [2] can be described thus: qHTS profiling for inhibitors of Plasmodium falciparum proliferation (AID 504749). Further: nearly all actives have a fitted effect of over 60% in size. Further: potency means the concentration at half of the fitted maximal effect.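 On activity, negative = inhibition: 0% = DMSO vehicle and full inhibition = artemisinin control.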 As to conditions: P. falciparum in erythrocytes, SYBR Green DNA, 72 h. An outline of the steps:
(§1)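 SYBR Green fluorescence of parasite DNA, read after lysis and overnight dark incubation, measured growth over 72 h in erythrocyte culture at 0.3% parasitemia and 2.5% hematocrit. Data normalised to DMSO and 0.29 uM artemisinin, with plate-drift correction.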

In assay [3] the test system is 3D7. The description is as above. To be noted: P. falciparum in erythrocytes, SYBR Green DNA, 72 h; series mostly up to 28.7 µM. The method, boiled down:
as §1

The subject of assay [4] is 7G8. The description is as above. To be noted: P. falciparum in erythrocytes, SYBR Green DNA, 72 h; series mostly up to 28.7 µM. An outline of the steps:
as §1

Assay [5] has as its system AA1029. The assay is described as above. As to conditions: P. falciparum in erythrocytes, SYBR Green DNA, 72 h; series mostly up to 28.7 µM. The method, boiled down:
as §1

Assay [6] concerns AS120. The assay is described as above. To be noted: P. falciparum in erythrocytes, SYBR Green DNA, 72 h; series mostly up to 28.7 µM. The method, boiled down: as §1
In assay [7] the test system is ATS189. Described as above. To be noted: P. falciparum in erythrocytes, SYBR Green DNA, 72 h; series mostly up to 28.7 µM. The method, boiled down:
as §1

Assay [8] in a line: qHTS for identification of novel therapeutic agents for treatment of microphthalmiaassociated transcription factor (MiT) renal cell carcinoma (RCC) (AID 1963991). To be noted: CellTiter-Glo, 48 h, stronger effect = lower value. An outline of the steps: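 Viability of three TFE3-fusion renal carcinoma lines measured by CellTiter-Glo after 48 h treatment with each of 1912 compounds at 11 concentrations. Responses scaled between DMSO (100%) and empty wells (0%) before curve fitting.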

[9] abbreviates: measured here: PEO1 parental Z-AUC.
The mark [10] stands for this setting: at 28.7 µM (top of the series), parasite line A.
Where [11] appears, read: at 28.7 µM (top of the series), parasite line B.
Where [12] appears, read: at 12.8 µM (top of the series), parasite line A.
Setting [13] is: at 12.8 µM (top of the series), parasite line B.

The values below come from PubChem BioAssay (NCATS).

Inconclusive results are not listed. The source made the active and inactive calls. Unless noted, the call rests on the fitted dose curve; in most records, active means well fitted inhibition curve with a large enough effect; inconclusive means small, poorly fitted or top-dose-only effect; inactive means flat fitted curve, though single readings scatter.

For the compound `CN(C)CCOC(c1ccccc1)c1ccccc1`, the figures for the Z-AUC in assay [1], in assay [1] (setting [9]) and in assay [1] (measured here: PEO4 Z-AUC) were -0.454 (inactive), 0.718 and -0.44, respectively. For the same compound, the activity, negative = inhibition was 13.6% (inactive) in assay [2] (setting [10]) and 11.2% (inactive) in assay [2] (setting [11]). The Potency result in assay [3] was “inactive”. Besides, the Potency in assay [4] is 11.2 µM (active).
In the case of `CC(C)NCC(O)c1ccc(O)c(O)c1` (centres undefined), the Z-AUC was 1.31 (inactive) in assay [1], 0.911 in assay [1] (setting [9]) and 0.816 in assay [1] (measured here: PEO4 Z-AUC). For the same compound, the activity, negative = inhibition in assay [2] (setting [10]) is -3.62% (inactive); in assay [2] (setting [11]) it was -0.405% (inactive). The Potency result in assay [3], in assay [5], in assay [6] and in assay [7] was “inactive” in each case.
As for `CN1C(C(=O)Nc2ccccn2)=C(O)c2ccccc2S1(=O)=O`, the Z-AUC is 0.47 (inactive) in assay [1], 0.178 in assay [1] (setting [9]) and 0.354 in assay [1] (measured here: PEO4 Z-AUC). Also, the activity, negative = inhibition was -3.72% (inactive) in assay [2] (setting [12]) and -0.0614% (inactive) in assay [2] (setting [13]). Further, the Potency entry in assay [3], in assay [4], in assay [5], in assay [6] and in assay [7] was “inactive” throughout.
Regarding `CNCCCC12CCC(c3ccccc31)c1ccccc12`, the results for the Z-AUC in assay [1], in assay [1] (setting [9]) and in assay [1] (measured here: PEO4 Z-AUC) were -0.42 (inactive), 0.397 and 0.261, respectively. Also, the activity, negative = inhibition is 0.742% (inactive) in assay [2] (setting [10]) and -2.12% (inactive) in assay [2] (setting [11]). Further, the Potency entry in assay [3], in assay [5], in assay [6] and in assay [7] was “inactive” throughout. Further, the Potency in assay [4] is 10 µM (active).
Regarding `CCC1(c2ccccc2)C(=O)NCNC1=O`, the values for the Z-AUC in assay [1], in assay [1] (setting [9]) and in assay [1] (measured here: PEO4 Z-AUC) were 1.12 (inactive), 0.974 and 1.04, respectively. In addition, the activity, negative = inhibition in assay [2] (setting [10]) was 6.87% (inactive); in assay [2] (setting [11]), 11.7% (inactive). The Potency entry in assay [3], in assay [4], in assay [5], in assay [6] and in assay [7] was “inactive” in each case.
Take `CC(C)C(=O)Nc1ccc([N+](=O)[O-])c(C(F)(F)F)c1`: the Z-AUC was -1.15 (inactive) in assay [1], -0.423 in assay [1] (setting [9]) and 0.418 in assay [1] (measured here: PEO4 Z-AUC). Besides, the activity, negative = inhibition in assay [2] (setting [10]) was 5.81% (inactive); in assay [2] (setting [11]) it was 10.3% (inactive). In addition, the Potency result in assay [3], in assay [5], in assay [6] and in assay [7] was “inactive” each time.
In the case of `O=C1N(c2ccccc2)c2ccccc2C1(Cc1ccncc1)Cc1ccncc1`, the Z-AUC is -0.0273 (inactive) in assay [1], 0.843 in assay [1] (setting [9]) and 0.797 in assay [1] (measured here: PEO4 Z-AUC). Further, the figures for the activity, negative = inhibition in assay [2] (setting [10]) and in assay [2] (setting [11]) were 1.98% (inactive) and -9.11% (inactive), respectively. Also, the Potency entry in assay [3], in assay [5], in assay [6] and in assay [7] was “inactive” throughout. Further, the Potency in assay [4] is 8.91 µM (active).
`CN(C)CCCN1c2ccccc2CCc2ccc(Cl)cc21`: the results for the Z-AUC in assay [1], in assay [1] (setting [9]) and in assay [1] (measured here: PEO4 Z-AUC) were -0.0245 (inactive), -0.498 and -0.622, respectively. The activity, negative = inhibition in assay [2] (setting [10]) is -15.4% (inactive); in assay [2] (setting [11]), -29.1% (inactive). In addition, in assay [3], the Potency entry was “inactive”. In assay [4], the Potency was 5.01 µM (active).
For `CS(=O)(=O)Nc1ccc([N+](=O)[O-])cc1Oc1ccccc1`, the Z-AUC in assay [1] is 1.34 (inactive); in assay [1] (setting [9]), 1.22; in assay [1] (measured here: PEO4 Z-AUC), 1.35. For the same compound, the z-score in assay [8] (TFE3-RCC UOK109 viability, measured here: UOK109 Z-AUC) was determined as 1.08; in assay [8] (TFE3-RCC viability, measured here: UOK124 Z-AUC), 0.234; in assay [8] (TFE3-RCC viability, measured here: UOK145 Z-AUC), 0.487. For the same compound, the activity, negative = inhibition in assay [2] (setting [12]) was 15.2% (inactive); in assay [2] (setting [13]), 9.68% (inactive). Moreover, the Potency result in assay [3], in assay [4], in assay [5], in assay [6] and in assay [7] was “inactive” throughout.
In the case of `CC(C)(Oc1ccc(C2CC2(Cl)Cl)cc1)C(=O)O` (centres undefined), the Z-AUC was -0.348 (inactive) in assay [1], -0.606 in assay [1] (setting [9]) and -0.292 in assay [1] (measured here: PEO4 Z-AUC). The activity, negative = inhibition is -6.79% (inactive) in assay [2] (setting [10]) and 2.45% (inactive) in assay [2] (setting [11]). Moreover, the Potency entry in assay [3], in assay [5], in assay [6] and in assay [7] was “inactive” in each case.
